Source: PubChem
BAZ2B block – qHTS Assay for Inhibitors of BAZ2B. Bromodomain adjacent to zinc finger domain protein 2B (Homo sapiens), Q9UIF8. AlphaScreen BAZ2B-H3K14Ac peptide displacement. Potency, µM (highest dose often 114 µM), inactives show at the highest dose activity change, negative = inhibition, most hits filed as inhibitors. 360,000 compounds, 4.4% hits. AID 504333, 2011; also: % is scaled to controls: 0 for no effect and ±100 for the full control effect; nearly all actives have a fitted effect of over 60% in size
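AlphaScreen displacement of biotin-H3(5-23)K14Ac peptide (50 nM final) from BAZ2B (50 nM final) in PBS pH 7.4, 0.01% Tween-20; complex preformed 30 min RT, then compounds (top 110 uM) 30 min RT, beads 20 min dark.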
VDR inh – Inhibitors of the vitamin D receptor (VDR): qHTS; Vitamin D3 receptor (Homo sapiens), P11473; 400,000 compounds, 0.93% hits; Potency, µM, without a hit: max response, negative = inhibition, hits mostly inhibitors; VDR-SRC2-3 peptide fluorescence polarization, 2 h; also: % is scaled to controls: 0 for no effect and ±100 for the full control effect
Target sequence (P11473 whole entry, looked up): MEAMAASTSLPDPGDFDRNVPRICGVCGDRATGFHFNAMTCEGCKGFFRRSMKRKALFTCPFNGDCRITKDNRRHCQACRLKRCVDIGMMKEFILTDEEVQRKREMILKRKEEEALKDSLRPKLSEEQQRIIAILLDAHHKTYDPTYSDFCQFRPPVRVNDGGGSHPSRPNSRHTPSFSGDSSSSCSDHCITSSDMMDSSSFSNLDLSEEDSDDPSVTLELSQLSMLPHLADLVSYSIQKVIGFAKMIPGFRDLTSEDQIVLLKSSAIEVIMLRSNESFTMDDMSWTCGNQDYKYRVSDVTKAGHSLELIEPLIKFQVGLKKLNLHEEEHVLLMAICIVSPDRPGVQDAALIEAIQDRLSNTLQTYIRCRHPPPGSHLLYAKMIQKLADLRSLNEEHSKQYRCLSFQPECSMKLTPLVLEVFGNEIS
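Signal is fluorescence polarization, reporting how far test compounds block the interaction of VDR with the SRC2-3 coregulator peptide after a 2 h room-temperature incubation.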
PLK1 PBD block – qHTS for Inhibitors of PLK1-PDB (polo-like kinase 1 - polo-box domain): Primary Screen. Plk1 PBD binding of FITC phosphopeptide, fluorescence polarization. 360,000 compounds, 2.8% hits. Serine/threonine-protein kinase PLK1 (Homo sapiens), P53350. Potency, µM, for the others: max response, negative = inhibition, most hits filed as inhibitors; also: series mostly up to about 57 µM; % is scaled to controls: 0 for no effect and ±100 for the full control effect; nearly all actives have a fitted effect of over 65% in size
HP1b chromo inh – HTS for Inhibitors of HP1-beta Chromodomain Interactions with Methylated Histone Tails; Chromobox protein homolog 1 (Homo sapiens), P83916; AlphaScreen HP1-beta / biotin-H3K9me3 peptide binding; Potency, µM (series often up to 114 µM), for the others: at the top dose activity change, negative = inhibition, hits mostly inhibitors; 390,000 compounds, 0.56% hits; also: nearly all actives have a fitted effect of over 70% in size
Target sequence (P83916 whole entry, looked up): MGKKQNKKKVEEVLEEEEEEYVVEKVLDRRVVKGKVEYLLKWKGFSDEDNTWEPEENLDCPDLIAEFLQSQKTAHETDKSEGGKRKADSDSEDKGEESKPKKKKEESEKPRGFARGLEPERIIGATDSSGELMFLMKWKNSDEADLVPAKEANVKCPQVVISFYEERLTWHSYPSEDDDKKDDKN
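AlphaScreen: HP1-beta (50 nM) preformed 30 min with biotin-H3(1-18)K9me3 peptide (50 nM) in PBS pH 7.4, 0.01% Tween-20. Compound added for 30 min at RT, then streptavidin donor/nickel chelate acceptor beads (10 ug/mL) for 30 min.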
L3MBTL1 block – qHTS Assay for the Inhibitors of L3MBTL1; AID 485360, 2010; 230,000 compounds, 0.66% hits; AlphaScreen L3MBTL1–H3K9me1 peptide binding; Potency, µM (doses to about 57.1 µM), inactives show top-dose activity, negative = inhibition, actives largely listed as inhibitors; Lethal(3)malignant brain tumor-like protein 1 (Homo sapiens), Q9Y468; also: % is scaled to controls: 0 for no effect and ±100 for the full control effect; nearly all actives have a fitted effect of over 60% in size
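L3MBTL1 (50 nM) pre-complexed 30 min with biotinylated H3(1-15)K9me1 peptide (75 nM), then compounds added for 30 min at room temperature; AlphaScreen streptavidin donor/nickel chelate acceptor beads (10 ug/mL final) read after 30 min dark incubation.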
JMJD2A Tudor – qHTS Assay for Inhibitors of JMJD2A-Tudor Domain. Lysine-specific demethylase 4A (Homo sapiens), O75164. AlphaScreen JMJD2A-Tudor / H3K4me3 peptide binding. Potency, µM (doses to about 114 µM), inactives show at the top dose activity change, negative = inhibition, actives largely listed as inhibitors. 390,000 compounds, 4.4% hits; also: % is scaled to controls: 0 for no effect and ±100 for the full control effect; nearly all actives have a fitted effect of over 50% in size
An asterisk follows results filed as active; [ ] = dose if it differs, or a comment. This is a sample that favours compounds with a hit; in the whole collection about 6.9% have one here. Calls follow the shape of the dose curve; as a rule, active = well fitted curve in the direction sought with a large enough effect; inconclusive = small, poorly fitted or top-dose-only effect, or another doubt; inactive = no such curve, though single readings can be large; an effect the other way counts as inactive or inconclusive. Potency is read from the fitted curve at half-maximal effect.

Clc1nssc1=Nc1ccccc1 was read as BAZ2B block 28.2µM*, VDR inh 44.7µM*, PLK1 PBD block 2.38µM*, HP1b chromo inh 35.5µM* and JMJD2A Tudor 79.4µM*.
For C=CCn1c(C)cc(-c2csc(N)n2)c1C the results were BAZ2B block 50.1µM*, VDR inh 40.6%, PLK1 PBD block inconclusive, HP1b chromo inh inconclusive and JMJD2A Tudor 39.8µM*.
`C#Cc1ccc([C@@H]2C=C(C(=O)OCC=C)O[C@H](OCCCCO)C2)cc1` gave BAZ2B block 50.1µM*, VDR inh -15.4%, PLK1 PBD block -8.9%, HP1b chromo inh 30.2%, L3MBTL1 block -0.5% and JMJD2A Tudor -33.8%.
`Cc1cc(-c2c(C)[nH]n(-c3ccc(Cl)cc3)c2=O)n[nH]1` gave BAZ2B block 28.2µM*, VDR inh 3.0%, PLK1 PBD block -7.3%, HP1b chromo inh 7.6%, L3MBTL1 block -28.0% and JMJD2A Tudor inconclusive.
Fc1ccc(Nc2ncnc3ccc(-c4ccoc4)cc23)cc1 was read as VDR inh 39.8µM*.
Screening O=c1c(O)c(-c2ccccc2O)oc2cc(O)cc(O)c12 returned VDR inh 3.1%.
For CC(=O)N1CCc2cc(S(=O)(=O)CCC(=O)N3CCN(c4cc(C)ccc4C)CC3)ccc21 the results were BAZ2B block -13.5%[57.1 µM], VDR inh -2.9%, PLK1 PBD block -16.8%, HP1b chromo inh 19.2% and JMJD2A Tudor -15.8%.
O=C(Nc1nnc(-c2ccc(F)cc2)s1)c1ccco1 was read as BAZ2B block -12.3%, VDR inh -14.8%, PLK1 PBD block -2.6%, HP1b chromo inh -7.5% and JMJD2A Tudor -24.0%.
CC(/C=N/n1c(-c2cccnc2)n[nH]c1=S)=C\c1ccccc1 was read as BAZ2B block inconclusive, VDR inh -21.8%, PLK1 PBD block -17.9%, HP1b chromo inh 17.4%, L3MBTL1 block -5.2% and JMJD2A Tudor 20µM*.
For COCCn1nnnc1C(c1cccs1)N1CCN2CCCC2C1 (centres undefined) the results were BAZ2B block -2.6%, VDR inh -4.7%, PLK1 PBD block 18.9µM*, HP1b chromo inh -19.9%, L3MBTL1 block 3.4% and JMJD2A Tudor inconclusive.
For Cc1ccc2nc(-c3ccccn3)c(Nc3ccc(F)cc3)n2c1 the results were BAZ2B block 5.62µM*, VDR inh -7.3%, HP1b chromo inh 26.1% and JMJD2A Tudor inconclusive.
`CCCCCCCCCCCCCCCCCCCCCC(=O)Nc1ccn([C@@H]2O[C@H](CO)[C@@H](O)[C@@H]2O)c(=O)n1` gave VDR inh 16.5%.
Screening Cc1ccnc(NC(=O)c2ccc([N+](=O)[O-])o2)c1 returned BAZ2B block 56.2µM*, VDR inh -2.5%, PLK1 PBD block -9.4%, HP1b chromo inh -0.3%, L3MBTL1 block -8.4% and JMJD2A Tudor -22.3%.
For CCCCn1c(N)c(N(CCC(C)C)C(=O)C2CC(=O)N(c3ccc4c(c3)OCCO4)C2)c(=O)[nH]c1=O (centres undefined) the results were BAZ2B block -7.9%, VDR inh 18.8%, PLK1 PBD block 11.9µM*, HP1b chromo inh 33.6%[57 µM] and JMJD2A Tudor -15.9%.
For COCC(=O)N1CCC2(CC1)CN(c1ccccn1)C2 the results were VDR inh -10.2%.
Cc1cc(=O)[nH]c2nnc(SCc3cccc(F)c3)n12 was read as BAZ2B block -2.2%, VDR inh 2.3%, HP1b chromo inh 0.1% and JMJD2A Tudor -15.9%.
Screening Cc1ccc(-n2c(=O)c3c(c4cc(C)ccc4n3C)n(CC(=O)NCc3ccccc3)c2=O)cc1 returned BAZ2B block -0.5%, VDR inh 12.6%, HP1b chromo inh 13.0% and JMJD2A Tudor -14.5%.
For CCOC(=O)c1ccc(OC(=O)c2cn(-c3ccc(C)cc3)c(=O)c3ccccc23)cc1 the results were BAZ2B block 4.3%, VDR inh -1.6%, HP1b chromo inh 27.6%[57 µM] and JMJD2A Tudor -10.6%.
Screening CCCCC(C(=O)NC1CCCC1)N(Cc1ccco1)C(=O)Cn1nnc(-c2ccc(F)cc2)n1 (centres undefined) returned BAZ2B block -8.7%, VDR inh -16.6%, PLK1 PBD block 23.8µM*, HP1b chromo inh -23.4% and JMJD2A Tudor -3.1%[11.4 µM].
`CN(C)c1ccc(C(CNC(=O)c2ccccc2C(F)(F)F)N2CCOCC2)cc1` (centres undefined) gave BAZ2B block -8.6%, VDR inh -2.5%, HP1b chromo inh -11.0% and JMJD2A Tudor -19.2%.
COc1ccc(NC(=O)CSc2nccn2-c2ccccc2)c(OC)c1 was read as BAZ2B block inconclusive, VDR inh 4.6%, PLK1 PBD block -4.0%, HP1b chromo inh -22.4%, L3MBTL1 block -8.7% and JMJD2A Tudor -32.7%.
For COc1ccc(-c2csc(N3CCN(c4cc5c(cc4Cl)nc(-c4ccncc4)n5CCOCCO)CC3)n2)cc1 the results were BAZ2B block 50.1µM*, VDR inh -24.2%, PLK1 PBD block 26.7µM*, HP1b chromo inh 20.5%, L3MBTL1 block -7.2% and JMJD2A Tudor -23.2%.
Screening COC(=O)[C@H](COC(C)(C)C)NC(=O)O[C@@H]1C(=O)c2cc(Br)ccc2O[C@H]1c1ccc2c(c1)OCO2 returned VDR inh 4.3%.
`O=C(NCCc1ccccc1)c1ccc(NCC2CCCO2)c([N+](=O)[O-])c1` (centres undefined) gave BAZ2B block inconclusive, VDR inh 9.2%, PLK1 PBD block -3.2%, HP1b chromo inh -1.3% and JMJD2A Tudor -21.8%.
CC(C)n1c(-c2ccccc2F)n[nH]c1=S was read as BAZ2B block -6.1%, VDR inh -1.1%, PLK1 PBD block -13.0%, HP1b chromo inh 16.0%, L3MBTL1 block 13.2% and JMJD2A Tudor 3.98µM*.
Cc1nc(N2C(=O)c3oc4ccccc4c(=O)c3C2c2ccccc2F)sc1C (centres undefined) was read as BAZ2B block 11.5%[57.1 µM], VDR inh -11.7%, HP1b chromo inh 49.6% and JMJD2A Tudor -3.8%.
Screening O=C(c1cnccn1)N1CCC2(CC1)CN(Cc1cc(C(F)(F)F)cc(C(F)(F)F)c1)C2 returned VDR inh -19.4%.
`CN1C(=O)/C(=C\C(=O)c2cccs2)c2ccccc21` gave BAZ2B block 20µM*, VDR inh 28.2µM*, PLK1 PBD block 16.8µM*, HP1b chromo inh 44.7µM*, L3MBTL1 block -4.5% and JMJD2A Tudor 50.1µM*.
`CCc1ccc(C(=O)c2cn(CC(=O)Nc3cc(F)ccc3F)c3nc(C)ccc3c2=O)cc1` gave BAZ2B block -6.5%, VDR inh -9.6%, HP1b chromo inh 35.0% and JMJD2A Tudor inconclusive.
